# From PubChem BioAssay (NCATS)
# Results filed as inconclusive are left out. The source made the active and inactive calls. The call rests on the fitted dose curve; in most records, active means well fitted curve in the direction sought with a large enough effect; inconclusive means small, poorly fitted or top-dose-only effect, or another doubt; inactive means no such curve, though single readings can be large; an effect the other way counts as inactive or inconclusive. Starred links: 1 amine or outer side, 2 acyl side, 3 side chain; linkers in the order of their positions; H or OH if unused. Positions of bridges follow the written chain, without caps; N, C: chain ends. Non-standard residues stand in square brackets, D forms with d. Residues, ends and D or L forms follow the SMILES beside them. Chains are numbered I, II in the order given. Actinocin(9to1) = Cc1c2oc3c(C)ccc(C(=O)[*:1])c3nc-2c(C(=O)[*:2])c(N)c1=O; NMeV = CN[CH](C(=O)O)C(C)C; Sar = CNCC(=O)O
# Tests used:
# [1] = qHTS to identify inhibitors of the type 1 interferon - major histocompatibility complex class I in skeletal muscle: primary screen against the NCATS Pharmaceutical Collection (AID 1347407)
# Summary of the method: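 HLA-B HiBiT myoblasts, dexamethasone-free growth medium + 4 ng/ml IFN-b; compounds pinned 1 h after seeding, […] from 46 uM; 24 h, 37 C, 5% CO2; lytic HiBiT detection, 10 min RT, luminescence.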
# [2] = qHTS to identify inhibitors of the type 1 interferon - major histocompatibility complex class I in skeletal muscle: primary screen against the NCATS Mechanism Interrogation Plate v5.0 (MIPE) Libary (AID 1347411)
# Summary of the method: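 IFN-beta-driven (4 ng/ml) HLA-B-HiBit expression in CRISPR-tagged C25cl48 myoblasts; compounds 11-pt, 1:3, max 46 uM, 24 hr exposure; lytic NanoLuc complementation luminescence.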
# [3] = qHTS assay for small molecule disruptors of mitochondrial membrane potential screened against the NCATS CANVASS Library (AID 1347389); details: HepG2 mitochondrial membrane potential, m-MPI red/green ratio, 1.5 h
# Summary of the method: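 Cells (HepG2) seeded the day before received compound or DMSO for 1 hr, then Mito-MPS dye for 30 min at 37C; emission at 590 nm over 535 nm gave the polarization signal.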
# [4] = qHTS for activators of dead-cell proteases activity screened against the NCATS CANVASS Library (AID 1347392)
# Summary of the method: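 Luminescent dead-cell protease readout (AAF-aminoluciferin, 15 min, room temperature) after 5 h compound treatment of HepG2 cells (2000/well, pre-attached 18 h). Eleven concentrations.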
# [5] = Vero-766 cells viability qHTS against the NCATS CANVASS Library: Counterscreen for Zika virus inhibition assay (AID 1347394)
# Summary of the method: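 CellTiter-Glo luminescence, lower signal indicating cytotoxicity. Vero 766 cells without Zika virus, 1000 cells/well, plated overnight, then treated 72 h at 37C across an 11-point series.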
# [6] = qHTS for inhibitors of Wild type Zika virus screened against the NCATS CANVASS Library (AID 1347396)
# Excerpt: Natural products and their derivatives continue to be wellsprings of nascent therapeutic potential. However, many laboratories have limited resources for biological evaluation, leaving their previously isolated or synthesized compounds largely or completely untested. To address this issue, the Canvass library of natural products was assembled (https://tripod.nih.gov/canvass), in collaboration with academic and industry researchers, for quantitative high-throughput screening (qHTS) across a diverse set of cell-based and biochemical assays. […] The library was formatted into 1536-well plates and evaluated in 50 qHTS (in an 11-pnt concentration series) bioassays with broad scope of disease-relevant mechanisms. The resulting data set from 50 different assays was then systematically analyzed to identify overall trends and specific natural products with interesting biological activities. […]
# Zika virus infection assay protocol: 1. […] In a biosafety cabinet, the desired MOI Zika virus was calculated and 2 uL of 2.5x Zika virus was dispensed into columns 1, 2 and 5 - 48 using the Multidrop Combi dispenser. […] Luminescence signal was obtained via the ViewLux plate reader (Perkin Elmer) using the clear emission filter and 1x binning, 2 seconds exposure settings.
# [7] = qHTS for activators of Nrf2/ARE signaling pathway screened against the NCATS CANVASS Library (AID 1347391)
# Summary of the method: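 Activation of Nrf2/ARE was scored in ARE-bla HepG2 cells after 16 h compound exposure using CCF4 beta-lactamase fluorescence ratio readings.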
# [8] = qHTS for inhibitors of ER calcium dysfunction: SERCaMP assay screened against the NCATS CANVASS Library (AID 1347393)
# Excerpt: Natural products and their derivatives continue to be wellsprings of nascent therapeutic potential. However, many laboratories have limited resources for biological evaluation, leaving their previously isolated or synthesized compounds largely or completely untested. To address this issue, the Canvass library of natural products was assembled (https://tripod.nih.gov/canvass), in collaboration with academic and industry researchers, for quantitative high-throughput screening (qHTS) across a diverse set of cell-based and biochemical assays. The pure (>85% purity by liquid chromatography/mass spectrometry [LC/MS]) Canvass library of 346 natural products were submitted by 45 academic laboratories and companies around the world. We collected pure natural products to circumvent deconvolution and structure elucidation due to time and resource limitations. The library was formatted into 1536-well plates and evaluated in 50 qHTS (in an 11-pnt concentration series) bioassays with broad scope of disease-relevant mechanisms. The resulting data set from 50 different assays was then systematically analyzed to identify overall trends and specific natural products with interesting biological activities. […]
# SERCaMP assay protocol: 1. […] Luminescence signal was obtained via the ViewLux plate reader (Perkin Elmer) using the clear emission filter and 1x binning, 5 seconds exposure settings.
# [9] = Viability qHTS for inhibitors of the SERCaMP assay screened against the NCATS CANVASS Library (AID 1347400)
# Summary of the method: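 Measures loss of viability in SERCaMP reporter SH-SY5Y cells treated for 48 h with compounds; luminescent ATP detection by CellTiter-Glo.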
# [10] = Redox Reaction Profiling qHTS: Assay Interference Panel against the NCATS CANVASS Library (AID 1347401)
# Summary of the method: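 Redox-cycling liability assessed as DTT-driven conversion of resazurin (5 uM, with 200 uM DTT, HEPES pH 7.3) to fluorescent resorufin. Fluorescence at 525/598 nm measured initially and after 15 min dark incubation.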
compound,measurement,setting,value
CCn1c(=O)c2c(nc(C=Cc3ccc(OC)c(OC)c3)n2C)n(CC)c1=O,outcome,[1],inactive
Cn1cnc(=N)c2[nH]cnc21,Potency,[2],inactive
CN(C)c1ccc2cc(C(=O)N[C@@H](CCCN=C(N)CCl)C(=O)NCc3ccccc3)ccc2c1,Potency,[2],20.8 µM (active)
C[C@H](O)[C@@H]1C(=O)N2C(C(=O)O)=C(S[C@@H]3CN[C@H](CNS(N)(=O)=O)C3)[C@@H](C)[C@@H]12,Potency,[2],inactive
CC(C)[C@H](CO)Nc1nc(Nc2cccc(Cl)c2)c2ncn(C(C)C)c2n1,Potency,[2],16.5 µM (active)
OC[C@@H](O)[C@@H](O)[C@H](O)[C@@H](O)CO,Potency,[2],inactive
Nc1ccn(C2CO[C@H](CO)O2)c(=O)n1 (some centres undefined),outcome,[1],inactive
same,Potency,[2],inactive
COC(=O)C1C2CC3c4[nH]c5cc(OC)ccc5c4CCN3CC2CC(OC(=O)c2cc(OC)c(OC)c(OC)c2)C1OC (centres undefined),Potency,[2],inactive
CC(C)C[C@H](NC(=O)[C@@H](NC(=O)c1cccc(-c2ccccc2)n1)[C@@H](C)O)B(O)O,Potency,[2],0.0641 µM (active)
CC1(C)O[C@@H]2C[C@H]3[C@@H]4CCC5=CC(=O)C=C[C@]5(C)[C@@H]4[C@@H](O)C[C@]3(C)[C@]2(C(=O)CO)O1,outcome,[1],inactive
C[C@H](NC(=O)[C@@H](O)c1cc(F)cc(F)c1)C(=O)N[C@@H]1C(=O)N(C)c2ccccc2-c2ccccc21,Potency,[2],inactive
Cc1ccc(-n2[nH]c(C)c(N=Nc3cccc(-c4cccc(C(=O)O)c4)c3O)c2=O)cc1C,outcome,[1],inactive
same,Potency,[2],inactive
COc1cc(C(C)C)c(Oc2cnc(NC(CO)CO)nc2N)cc1I,Potency,[2],inactive
"Cc1c2oc3c(C)ccc(C(=O)NC4C(=O)NC(C(C)C)C(=O)N5CCCC5C(=O)N(C)CC(=O)N(C)C(C(C)C)C(=O)OC4C)c3nc-2c(C(=O)NC2C(=O)NC(C(C)C)C(=O)N3CCCC3C(=O)N(C)CC(=O)N(C)C(C(C)C)C(=O)OC2C)c(N)c1=O (centres undefined) (I: TVP[Sar][NMeV] / II: TVP[Sar][NMeV]; ester I:1-I:C, II:1-II:C; linker I:N-II:N via Actinocin(9to1); configuration not given here)",Potency,[2],0.114 µM (active)
Cc1ccccc1C(=O)Nc1ccc(C(=O)N2CCCC(O)c3cc(Cl)ccc32)c(C)c1 (centres undefined),outcome,[1],inactive
same,Potency,[2],inactive
O=C(O)CCCCCC(=O)NN=C1CCCC1,Potency,[2],inactive
OCCNC1CCCc2c1[nH]c1ccc(-c3ccccc3)cc21 (centres undefined),Potency,[2],20.8 µM (active)
O=c1c(O)c(-c2ccc(O)c(O)c2)oc2cc(O)ccc12,Potency,[3],23.4 µM (active)
same,outcome,[4],inactive
same,Potency,[5],inactive
same,outcome,[6],inactive
O=C(CN1C(=O)C2(CCCC2)NC[C@H]1c1cc(F)cc(F)c1)Nc1ccc2c(c1)C[C@@]1(C2)C(=O)Nc2ncccc21,Potency,[2],inactive
Cc1cn([C@@H]2O[C@H](CO)[C@@H](O)[C@H]2F)c(=O)[nH]c1=O,outcome,[1],inactive
Cn1cc(CNCC2CCN(c3ncc(C(=O)NO)cn3)CC2)c2ccccc21,Potency,[2],0.117 µM (active)
c1ccc(CNc2nc(NCc3ccccc3)c3ccccc3n2)cc1,Potency,[2],26.2 µM (active)
C=C(C)[C@@H]1CC[C@]2(C(=O)O)CC[C@]3(C)[C@H](CC[C@@H]4[C@@]5(C)CC[C@H](O)C(C)(C)[C@@H]5CC[C@]43C)[C@@H]12,Potency,[3],18.6 µM (active)
same,outcome,[7],inactive
same,outcome,[4],inactive
same,outcome,[8],inactive
same,Potency,[5],33.1 µM (active)
same,outcome,[9],inactive
same,outcome,[10],inactive
same,Potency,[2],inactive
Nc1cccc2c1C(=O)N(C1CCC(=O)NC1=O)C2=O (centres undefined),Potency,[2],inactive
Cc1cc(Nc2ncc3c(n2)N(C)C(=O)N(c2cc(NC(=O)c4cccc(C(F)(F)F)c4)ccc2C)C3)n(C)n1,Potency,[2],0.234 µM (active)
CCS(=O)(=O)Nc1ccc2[nH]c(O)c(C(=Nc3ccc(CN4CCCCC4)cc3)c3ccccc3)c2c1,Potency,[2],2.62 µM (active)
N[C@H]1CN(c2c(F)cc3c(=O)c(C(=O)O)cn(C4C[C@@H]4F)c3c2Cl)CC12CC2 (some centres undefined),outcome,[1],inactive
COc1cc(O)c2c(c1)C1OC1C[C@H](O)[C@H](O)C(=O)C=CC[C@H](C)OC2=O (some centres undefined),Potency,[2],13.1 µM (active)
CC(C(C)N1CC(=O)NC(=O)C1)N1CC(=O)NC(=O)C1 (centres undefined),Potency,[2],inactive
CN(C)CCN1C(=O)c2cccc3cc(N)cc(c23)C1=O,Potency,[2],10.4 µM (active)
CCOc1cc2c(c(F)c1OCC)C(=N)N(CC(=O)c1cc(N3CCOCC3)c(OC)c(C(C)(C)C)c1)C2,Potency,[2],14.7 µM (active)
